A selection: hits, their analogues and other compounds. The true share with any hit is near 2.6%.
Prx2 Sm inh = Schistosoma Mansoni Peroxiredoxins (Prx2). Schistosoma mansoni peroxiredoxin 2 (Prx2). AID 448, 2006. 65,000 tested, 0.07% active. S. mansoni Prx2 activity coupled to TGR/GSH (TGR is thioredoxin glutathione reductase), NADPH fluorescence loss, qHTS. Potency, µM
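Enzyme mix: 100 uM NADPH, 25 nM TGR, 700 uM GSH, 50 nM Prx2 in 100 mM phosphate pH 7.4, 10 mM EDTA, 0.01% Tween-20. 15 min RT with compound; NADPH/GSH added, H2O2 starts reaction; NADPH fluorescence read 8 min.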
AmpC inh no det = Promiscuous and Specific Inhibitors of AmpC Beta-Lactamase (assay without detergent). AmpC nitrocefin hydrolysis, absorbance 480 nm, no detergent. Potency, µM (series often up to 28.7 µM). 71,000 tested, 1.8% active. AID 585, 2007
Target sequence (P00811 whole entry, looked up): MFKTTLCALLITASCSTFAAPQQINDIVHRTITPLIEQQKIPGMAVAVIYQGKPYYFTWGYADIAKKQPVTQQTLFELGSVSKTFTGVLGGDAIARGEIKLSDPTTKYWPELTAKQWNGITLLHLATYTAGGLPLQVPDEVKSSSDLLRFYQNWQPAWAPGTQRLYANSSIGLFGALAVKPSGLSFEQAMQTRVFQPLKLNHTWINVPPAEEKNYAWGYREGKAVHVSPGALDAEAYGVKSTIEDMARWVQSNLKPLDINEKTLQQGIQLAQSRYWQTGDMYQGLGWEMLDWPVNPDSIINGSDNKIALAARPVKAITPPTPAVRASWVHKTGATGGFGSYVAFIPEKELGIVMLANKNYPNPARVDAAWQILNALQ
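Enzyme, pH 7.0 phosphate. Compound titrations were pre-incubated with AmpC for 15 min at room temperature before nitrocefin (stock 800 uM) addition; product formation was recorded at 480 nm every 20 s for 4 min.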
AmpC inh det = Promiscuous and Specific Inhibitors of AmpC Beta-Lactamase (assay with detergent); purified AmpC, nitrocefin hydrolysis with detergent; Potency, µM (series often up to 28.7 µM); 71,000 tested, 0.09% active; active means well fitted curve in the direction sought with a large enough effect; inconclusive means small, poorly fitted or top-dose-only effect
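E. coli AmpC (5.3 nM) in 20 mM phosphate pH 7.0 with 0.01% Triton X-100, preincubated 15 min RT with compound; nitrocefin (2 uL of 800 uM stock) hydrolysis followed by 480 nm absorbance every 20 s over 4 min.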
LT uptake inh = qHTS Assay for Anthrax Lethal Toxin Internalization; AID 912, 2007; Cells, anthrax lethal toxin internalization, FRET ratio (460/530); Potency, µM (highest dose often 40 µM), most hits filed as inhibitors; 70,000 tested, 0.67% active; further: nearly all actives have a fitted effect of over 50% in size
Of the large screens only hits and unclear results are named; the others gave an inactive call; ! = not active in a repeat; [ ] = dose if it differs, or a comment. Unless noted, the call rests on the fitted dose curve.

Cn1cccc1C(=O)N1CCC2(CC1)CCN(c1cccc(-c3ccccc3)c1)CC2	none
CCCC(=O)n1nc(-c2ccco2)nc1SCc1ccccc1	AmpC inh no det 10µM
CCOC(=O)N1CCN(c2c(NCCN3CCN(Cc4ccccc4)CC3)c(=O)c2=O)CC1	AmpC inh no det 4µM[single pt active]
CN(C)c1ccc(-c2nccc(Nc3ccc(F)cc3)n2)cc1	LT uptake inh inconclusive
COc1ccc2c(c1)CCC1C2CC[C@]2(C)[C@H](NCCCCCCN3C(=O)C=CC3=O)CC[C@@H]12 (stereo not given in full)	none
CCN(CC)CCCCn1c(-c2ccccc2)nc2c(Nc3ccccc3)nc(C)nc21	LT uptake inh 16µM (no result: Prx2 Sm inh)
Oc1ccc(Cl)cc1Cc1ccccc1	LT uptake inh inconclusive (no result: Prx2 Sm inh)
CCOC(=O)N1CCN(C(=O)CSc2nnc(Cn3c(=O)sc4ccccc43)n2C)CC1	AmpC inh no det 4µM[single pt active]
Cn1nc(OCC(N)=O)ccc1=O	none
COC(=O)c1ccc(-c2nn(C)c(=O)c3ccccc23)cc1	AmpC inh no det 4µM[single pt active]
CCCCN1CSC(=S)N(Cc2ccccc2)C1	LT uptake inh inconclusive
COc1ccc(-c2nc(CS(=O)CC(=O)NCc3ccco3)c(C)o2)cc1 (stereo not given)	AmpC inh no det 4µM[single pt active]
COc1ccc(S(=O)(=O)Cc2ccc(C(=O)N3CCN(c4ccc(Cl)cc4)CC3)o2)cc1	LT uptake inh 13µM
Clc1cccc2c1CN(C1=NCCN1)C2	none
O=c1ccn([C@@H]2O[C@@H](COP(=O)(O)OP(=O)(O)O)[C@H](O)[C@@H]2O)c(=O)[nH]1	none
Cc1nc2ccc(S(=O)(=O)NC(C(=O)N3CCCC3)C(C)C)cc2s1 (stereo not given)	AmpC inh no det 4µM[single pt active]
O=C(C1CCN(S(=O)(=O)c2cccc3cccnc23)CC1)N1CC=C(c2ccccc2)CC1	LT uptake inh 13µM
Cn1c(=O)oc2cc(S(=O)(=O)N3CCC(C(=O)NCC4COc5ccccc5O4)CC3)ccc21 (stereo not given)	AmpC inh no det 4µM[single pt active]
Cc1cccc2cc(C#N)c(SCC(=O)N3CCC(C)CC3)nc12	none
CCOCCCNC(=O)CC1Oc2ccc(C)cc2NC1=O (stereo not given)	AmpC inh no det 4µM[single pt active]
Cc1nc2ccc(S(=O)(=O)NC(CC(C)C)C(=O)O)cc2s1 (stereo not given)	none
NC(N)=N/N=C\c1ccc(O)c(C(=O)O)c1	none
CCc1nccn1S(=O)(=O)c1ccc(OC)c(OC)c1	AmpC inh no det 4µM[single pt active]
CC(C)(C)c1cc(Br)ccc1OCC(=O)Nc1ncn[nH]1	LT uptake inh 7.9µM (no result: Prx2 Sm inh)
Cc1nnc(SCCc2ccccc2)[nH]c1=O	none
O=C(NCCC1=CCCCC1)C1CCN(S(=O)(=O)c2cccc3nonc23)CC1	AmpC inh no det 20µM[single pt active]
CC1CCC(NC(=O)C2(C)CCC(=O)N2Cc2cccnc2)CC1 (stereo not given)	AmpC inh no det 4µM[single pt active]
CC1=C(O)C(=O)[C@H]2O[C@@H]2C1=O	LT uptake inh inconclusive
COc1ccccc1S(=O)(=O)Cc1ccc(C(=O)N2CCN(c3ccccc3)CC2)o1	none
CCN1CCN(c2cc(C)c3cc(NC(=O)c4ccc5c(c4)OCO5)ccc3n2)CC1	LT uptake inh 10µM
COc1ccc(-c2noc(CN(C)S(=O)(=O)c3ccc(Cl)cc3)n2)cc1OC	LT uptake inh 13µM
Cc1nn2cc(-c3ccc(-c4ccccc4)cc3)nc2s1	AmpC inh no det 13µM
COC(=O)c1ccc(OCC(O)CN2CCC(C)CC2)cc1 (stereo not given)	none
CCSC1(SCC)N=C(N)C2(C#N)C(c3ccc(OC)c(OC)c3OC)C12C#N (stereo not given)	LT uptake inh 10µM
Clc1ccc(-n2nnnc2SCc2c(-c3ccccc3)nc3sccn23)cc1	AmpC inh no det 13µM
Nc1ccc(F)cc1F	none (no result: Prx2 Sm inh, LT uptake inh)
N#CC1=C2SCN(c3ccc(F)cc3)CN2C(=O)CC1c1cccc(F)c1 (stereo not given)	AmpC inh no det 4µM[single pt active]
O=C(C1CCCN1S(=O)(=O)c1cccc2cccnc12)N1CCc2ccccc21 (stereo not given)	none
O=C1CCc2cc(S(=O)(=O)N3CCCC3C(=O)N3CCN(c4ccccc4)CC3)ccc2N1 (stereo not given)	AmpC inh no det 4µM[single pt active]
N=C(N)SCCCN	none
CC(=O)OC[C@H]1O[C@@H](CCO/N=C2/[C@H]3O[C@@H]3[C@@H](O)[C@H]3[C@H]2CCn2c(=O)n(-c4ccccc4)c(=O)n23)C=C[C@@H]1OC(C)=O	none (no result: Prx2 Sm inh, AmpC inh no det, AmpC inh det)
CC(C)C(=O)N[C@@H]1CCCN1C(=O)/C=C\c1ccccc1	none (no result: Prx2 Sm inh, AmpC inh no det, AmpC inh det)
CCN1C(=O)[C@H]2[C@H]3[C@H](O)[C@H](O)C/C(=N/O[C@@H](C)CN4CCCc5nc(C)c(C)cc54)[C@@H]3CC[C@@H]2C1=O	none (no result: Prx2 Sm inh, AmpC inh no det, AmpC inh det)
COc1ccccc1NC(=O)CSc1nnc(Cn2c(=O)sc3ccccc32)n1C	AmpC inh no det 4µM[single pt active]
COc1ccc(N2CSC3=C(C#N)C(c4cc(OC)c(OC)cc4OC)CC(=O)N3C2)c(OC)c1 (stereo not given)	none
O=C(C1CCCN1S(=O)(=O)c1cccc2cccnc12)N1CCc2ccccc2C1 (stereo not given)	AmpC inh no det 4µM[single pt active]
Cc1ccc(NC(=O)C2CCCN2S(=O)(=O)c2ccc3c(c2)CCC(=O)N3)cc1Cl (stereo not given)	AmpC inh no det 4µM[single pt active]
O=C(c1ccco1)N1CCC2(CC1)CN(C(c1ccccc1)c1ccccc1)C2	none
O=c1c(-c2ccc(F)cc2)nc2cnc(Oc3cccc(Cl)c3)nc2n1C[C@H]1CCCO1	LT uptake inh inconclusive
Nc1nc(-c2ccco2)nn1C(=O)CCc1ccccc1	none
CN1CCN(C(=O)C2CCN(S(=O)(=O)c3ccc4c(c3)oc(=O)n4C)CC2)CC1	AmpC inh no det 4µM[single pt active]
Cn1c(Cn2c(=O)sc3ccccc32)nnc1SCC(=O)N1CCOCC1	AmpC inh no det 4µM[single pt active]
C=C1CCO[C@@]2([C@H](O)[C@@](C)(O)CO)NC(=O)[C@]1(O)NC2=O	none
CCOc1ccc(CN2C(=O)CCC2(C)C(=O)NCc2cccnc2)cc1 (stereo not given)	none
O=C1[C@H]2[C@H]3[C@H](O)[C@H](O)C/C(=N/OCc4ccccc4)[C@H]3CC[C@@H]2C(=O)N1c1cccc(Oc2ccccc2)c1	none (no result: Prx2 Sm inh, AmpC inh no det, AmpC inh det)
CC1(C(=O)NC2CCCCC2)CCC(=O)N1Cc1cccnc1 (stereo not given)	AmpC inh no det 4µM[single pt active]
COc1c2ccoc2nc2c(OC)c(OC[C@H](O)C(C)(C)O)ccc12	LT uptake inh 13µM!
CC1(C(=O)NC2CCCCC2)CCC(=O)N1Cc1cccs1 (stereo not given)	AmpC inh no det 4µM[single pt active]

High-throughput results: PubChem BioAssay, National Center for Advancing Translational Sciences (NCATS)
